Measured values taken from PubChem BioAssay AID743286 (National Center for Advancing Translational Sciences (NCATS), 2014).
Screen size: about 1,100 compounds; about 340 (31%) were called active. Roughly 40% stayed inconclusive and do not appear here. The call rests on the fitted dose curve; in most records, active means well fitted inhibition curve with a large enough effect; inconclusive means small, poorly fitted or top-dose-only effect; inactive means flat fitted curve, though single readings scatter. The list is a sample of the results. Where a call stands in place of a potency, no number is given.

biological target: Phosphatidylinositol 5-phosphate 4-kinase type-2 alpha (Homo sapiens) (UniProt P48426); test: qHTS for Inhibitors of PI5P4K: Confirmation in Primary Assay; settings: PI5P4Kalpha enzyme, ADP-Glo luminescence, 60 min; series mostly up to 76.9 µM; further: nearly all actives have a fitted effect of over 65% in size
Method in brief: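 PI5P4Kα with lipid substrate in 0.038 M HEPES pH 7.4, 0.28 mM EGTA, 0.1% CHAPS, 5% DMSO; compounds pinned in, reaction started with 5 microM ATP, 60 min at room temperature. ADP formed read by ADP-Glo luminescence.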
Potency means the concentration at half of the fitted maximal effect.

Phosphatidylinositol 5-phosphate 4-kinase type-2 alpha (Homo sapiens), sequence (P48426 whole entry, looked up): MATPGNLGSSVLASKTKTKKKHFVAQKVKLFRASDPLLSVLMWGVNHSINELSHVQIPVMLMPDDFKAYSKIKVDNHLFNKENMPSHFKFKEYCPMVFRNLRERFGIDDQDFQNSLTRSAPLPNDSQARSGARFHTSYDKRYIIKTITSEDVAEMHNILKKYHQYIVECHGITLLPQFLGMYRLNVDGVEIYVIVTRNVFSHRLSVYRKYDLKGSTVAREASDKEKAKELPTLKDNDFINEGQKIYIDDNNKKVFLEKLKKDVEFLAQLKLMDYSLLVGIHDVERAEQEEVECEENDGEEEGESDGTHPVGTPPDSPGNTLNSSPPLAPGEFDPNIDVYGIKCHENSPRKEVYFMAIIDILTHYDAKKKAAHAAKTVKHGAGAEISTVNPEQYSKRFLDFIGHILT

Structure (SMILES)	Potency
COc1ccc2nc(SCC(=O)N3CCN(c4ccc(F)cc4)CC3)c(C#N)cc2c1	inactive
COc1ccc(C(=O)NCCSc2ccccc2)cc1OC	inactive
CCCOc1ccc(CSc2ncn[nH]2)cc1	inactive
CCOc1ccc(NC(=O)N2CCC(n3nnc4ccccc43)CC2)cc1	inactive
Cc1ccc(S(=O)c2ccc(NC(=O)C3CC3)cc2C#N)cc1 (stereo not drawn)	inactive
Cn1c(=O)oc2cc(S(=O)(=O)Nc3ccccc3)ccc21	inactive
NC(=O)c1ccsc1NC(=O)COC(=O)c1ccccc1F	22.4 µM (active)
O=C(N[C@@H](Cc1ccccc1)C(=O)OCc1ccccc1)c1nc[nH]c1C(=O)NC(c1ccccc1)c1ccccc1	inactive
COc1ccccc1Nc1ccc2c(O)cc(S(=O)(=O)O)cc2c1	3.16 µM (active)
Nc1cc(-c2ccncc2)c[nH]c1=O	inactive
O=C(NC1CCCC1)C(c1ccncc1)N(C(=O)c1csnn1)c1ccccc1F (stereo not drawn)	inactive
CCOC(=O)c1nnn(-c2ccccc2)c1C	inactive
O=C(O)C1CSC(c2coc3ccccc3c2=O)N1 (stereo not drawn)	inactive
O=C(OCc1nnc(-c2ccccc2)o1)c1ccc2ccccc2n1	inactive
COc1ccc(OC)c(C2CC(=O)N3CN(c4cccc(Cl)c4)CSC3=C2C#N)c1 (stereo not drawn)	inactive
Cc1nnc(-c2ccccc2)nc1N(C)C	inactive
COc1cc(NC2=Nc3cccc4cccc2c34)cc(OC)c1OC	inactive
c1coc(-c2ccc3nncn3c2)c1	15.8 µM (active)
O=C(CN1CCN(c2ccccc2F)CC1)NCc1ccccc1	inactive
CC(=O)NC(c1cccs1)c1cc([N+](=O)[O-])c2cccnc2c1O (stereo not drawn)	12.6 µM (active)
CCNC(=O)c1ccccc1SCC(=O)Nc1ccc(F)cc1	inactive

Structure (SMILES)	Potency
CCN(CC(=O)Nc1ccc(NC(C)=O)cc1)Cc1c(O)ccc2cc(Br)ccc12	15.8 µM (active)
COCCN(C(=O)COC(=O)c1cc2c(s1)CCC2)c1c(N)n(Cc2ccccc2)c(=O)[nH]c1=O	3.16 µM (active)
COc1ccc(S(=O)(=O)/N=C2\C=C(NS(=O)(=O)c3ccccc3)C(=O)c3ccccc32)cc1	31.6 µM (active)
Cc1noc(C)c1C(=O)Nc1ccc(-n2ccc(C(F)(F)F)n2)cc1	inactive
O=C1NC(c2cc(Cl)cc([N+](=O)[O-])c2O)Nc2ccccc21 (stereo not drawn)	8.91 µM (active)
COC(=O)CCC(=O)OC1(C)C(=O)C2=CN(CC3CC3)C(c3ccc(OC)cc3)=CC2=C(Br)C1=O (stereo not drawn)	inactive
O=C1Nc2ccc(C(=O)c3ccco3)cc2/C1=C/c1cc(Cl)c(O)c(Cl)c1	0.207 µM (active)
COc1ccccc1NC(=O)Cc1nnc(SCC(=O)Nc2ccccc2F)n1C	inactive
O=C(c1ccc2nc(-c3ccco3)c(-c3ccco3)nc2c1)N1CCN(c2ncccn2)CC1	12.6 µM (active)
OCCNc1nc(Nc2ccc(Cl)c(Cl)c2)nc2ccccc12	31.6 µM (active)
CCCCCCCCN1C(=O)[C@H](CC(=O)NCc2ccc(C)o2)C[C@@]2(C(=O)OC)CC(C)(C)CC=C12	inactive
CC1=NN(c2nc(-c3ccc(Cl)cc3)cs2)C(=O)C1	15.8 µM (active)
Cc1ccc(NC(=O)CN(C)C(=O)COc2ccc(C(=O)c3ccc(F)cc3)cc2)cc1	inactive
CCOc1ccc(CCNS(=O)(=O)c2cn(C)cn2)cc1OCC	inactive
Cc1nc(N)sc1-c1csc(Nc2cccc(C(=O)O)c2)n1	15.8 µM (active)
CCc1nnc(NC(=O)c2ccc(S(C)(=O)=O)cc2)s1	inactive
Cc1cc(NC(=O)Nc2ccccc2[N+](=O)[O-])no1	inactive
CC(Oc1ccc(F)cc1)C(=O)N1CCN(c2ncccn2)CC1 (stereo not drawn)	inactive
O=C(Nc1nc(-c2ccco2)cs1)c1ccccc1	inactive
COCCNC(=O)Nc1ccc2nc(-c3ccco3)c(-c3ccco3)nc2c1	6.31 µM (active)
Oc1c(C(c2ccccc2)N2CCOCC2)ccc2ccccc12 (stereo not drawn)	3.98 µM (active)

Structure (SMILES)	Potency
CN1CCN(S(=O)(=O)c2ccc(N3CCc4ccccc4C3)nc2)CC1	inactive
CCOC(=O)Nc1ccc2c(CNC(C)c3ccccc3OC)cc(=O)oc2c1 (stereo not drawn)	inactive
Cc1ccc(-c2cc3c(n2-c2ccc(C(=O)O)cc2)CCCC3=O)cc1	15.8 µM (active)
O=C(c1ccco1)N1CCN(C(=O)c2ccc(-c3ccc([N+](=O)[O-])cc3)o2)CC1	inactive
COc1cc2nc(Nc3ccc(C)c(Cl)c3)nc(N)c2cc1OC	15.8 µM (active)
O=C(Cc1ccc(Cl)cc1Cl)Nc1cccc(S(=O)(=O)Nc2ccccc2F)c1	3.98 µM (active)
Cc1nn(-c2ccccc2)c2nc(=O)n(-c3ccccc3)cc12	inactive
CC(=O)c1ccc(NC(=O)CC2Nc3cccc4cccc(c34)NC2=O)cc1 (stereo not drawn)	3.98 µM (active)
O=C(NC1CC1)C1=C[C@@H](c2c[nH]c3ccccc23)C[C@@H](OCc2ccc(CO)cc2)O1	inactive
CCCCC1=CC2=C(c3ccco3)C(=O)C(C)(OC(=O)c3ccc(OC)cc3)C(=O)C2=CN1Cc1ccccc1 (stereo not drawn)	inactive
CC1CCN(C(=O)c2ccc(COc3ccccc3Cl)o2)CC1	inactive
CCOC(=O)CSc1nc2ccc(NC(=O)CSc3nnnn3Cc3ccccc3)cc2s1	inactive
Cc1ccc(-c2cc(C(=O)NCc3ccco3)c3ccccc3n2)o1	14.1 µM (active)
CCOC(=O)C1(C)CCCN(C(=O)c2ccccc2C(F)(F)F)C1 (stereo not drawn)	inactive
Cc1cc(C)c2nc(-c3ccccn3)cc(C(=O)Nc3ccc(S(=O)(=O)Nc4onc(C)c4C)cc3)c2c1	8.91 µM (active)
CCCCn1c(=O)[nH]c(=O)c2c1nc(-c1ccc(-c3ccccc3Br)o1)n2CC	inactive
O=C(CSC1=NCCS1)NCc1ccco1	inactive
COc1ccc(C2=CC3=C(Br)C(=O)C(C)(OC(=O)c4cccs4)C(=O)C3=CO2)cc1 (stereo not drawn)	22.4 µM (active)
N#Cc1c(SCC(=O)Nc2nccs2)sc2c(O)cc(=O)[nH]c12	15.8 µM (active)
O=c1c2ccccc2cnn1-c1nc2ccccc2[nH]1	25.1 µM (active)
CC(=O)Nc1ccc2nc(SCC(=O)NCCOc3ccccc3)sc2c1	inactive
